JMJD2E inh – blocks human JMJD2E demethylase activity; Potency, µM (highest dose often 57.1 µM), for inactives: at the highest dose activity change, negative = inhibition, hits mostly inhibitors; B2RXH2; AID 2147; 1.6% of 230,000 active; JMJD2E catalytic domain, FDH-coupled NADH fluorescence (FDH is formaldehyde dehydrogenase);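 note: potency is the fitted concentration of half-maximal effect; 0% = wells with enzyme and -100% = buffer wells without enzyme; nearly all actives have a fitted effect of over 50% in size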
GoLoco inh red – RGS12 GoLoco-Gai1 interaction inhibition | P63096 | Gai1:RGS12 GoLoco peptide FP, rhodamine, 10 min | Potency, µM (top dose mostly 61.6 µM), for inactives: at the top dose activity, negative = inhibition, hits mostly inhibitors | 0.44% of 230,000 active | AID 880; active = well fitted inhibition curve with a large enough effect, not every such curve was filed as active; inactive = no such curve, though single readings can be large or run the other way; note: potency is the fitted concentration of half-maximal effect; nearly all actives have a fitted effect of over 30% in size
Sfp PPTase inh – Sfp phosphopantetheinyl transferase inhibition; AID 1490; Q9F4F7; Potency, µM, inactives show largest response in the series, negative = inhibition, actives largely listed as inhibitors; Biochemical Sfp PPTase activity, qHTS; 3.5% of 310,000 active; active = well fitted curve in the direction sought with a large enough effect; inconclusive = small, poorly fitted or top-dose-only effect, or another doubt; inactive = no such curve, though single readings can be large; an effect the other way counts as inactive or inconclusive;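 note: the enzyme is Sfp with the accession as filed and its product quenches rhodamine fluorescence; potency is the fitted concentration of half-maximal effect; 0% = enzyme reaction without inhibitor and -100% = no enzyme wells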
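Reaction rates are the 30-min fluorescence difference (ex 525, em 598 nm) in wells containing 15 nM Sfp, 5 uM rhodamine-CoA and 12.5 uM BHQ-2-YbbR at pH 7.6 with 10 mM MgCl2.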
ALDH1A1 block – ALDH1A1 (human) enzyme inhibition; Potency, µM (top dose mostly 75.3 µM), for inactives: at the top dose activity, negative = inhibition, most hits filed as inhibitors; P00352; 7.3% of 220,000 active; Purified ALDH1A1, NADH fluorescence, propionaldehyde substrate;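 note: potency is the fitted concentration of half-maximal effect; plate controls were no enzyme wells and a reference inhibitor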
Target sequence (P00352 whole entry, looked up): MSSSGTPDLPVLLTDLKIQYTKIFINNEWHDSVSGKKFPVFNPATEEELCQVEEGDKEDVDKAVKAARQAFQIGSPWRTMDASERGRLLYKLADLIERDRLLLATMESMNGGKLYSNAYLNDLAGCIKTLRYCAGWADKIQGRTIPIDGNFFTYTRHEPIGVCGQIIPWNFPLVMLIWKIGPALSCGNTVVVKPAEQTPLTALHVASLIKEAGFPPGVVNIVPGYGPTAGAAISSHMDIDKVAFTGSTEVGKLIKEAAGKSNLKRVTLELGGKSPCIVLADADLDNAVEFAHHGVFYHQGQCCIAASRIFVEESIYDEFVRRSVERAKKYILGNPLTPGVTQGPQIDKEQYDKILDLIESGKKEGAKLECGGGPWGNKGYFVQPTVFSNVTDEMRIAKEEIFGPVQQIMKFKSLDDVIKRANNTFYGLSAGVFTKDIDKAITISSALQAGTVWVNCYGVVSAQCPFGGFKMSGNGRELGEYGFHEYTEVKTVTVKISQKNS
Coupling enz – counter-screen for Giardia aldolase inhibitors: coupling enzyme system. coupling enzyme system counterscreen, AmpLite Red fluorescence. activity change, negative = inhibition, % at 58.2 µM, hits read low. 0.67% of 290,000 active. AID 2472; in the data active = activity change below about -30%
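Activity here indicates interference with the coupling reaction, not aldolase inhibition. Compounds at 57.5 uM final met coupling enzymes for 10 min at RT; substrate and AmpLite Red detection followed, with a 525/598 nm fluorescence read after 20 min.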
NPSR antagonist – antagonists of human neuropeptide S receptor cAMP signaling; Q6W5P4; CHO-NPSR cells, cAMP TR-FRET, antagonist mode; Potency, µM (top dose mostly 38.3 µM), without a hit: at the top dose activity change, negative = inhibition, usual class: inhibitors; 1% of 220,000 active; active = well fitted curve in the direction sought with a large enough effect; inconclusive = small, poorly fitted or top-dose-only effect, or another doubt; inactive = no such curve, though single readings can be large; an effect the other way counts as inactive or inconclusive; note: potency is the fitted concentration of half-maximal effect; nearly all actives have a fitted effect of over 50% in size
An asterisk follows results filed as active; ? = inconclusive; · = no result shown; [ ] = remark or other dose. Most compounds without a hit are left out; they make up all but 8.5% or so of the library. Unless noted, calls come from the whole dose curve; as a rule, active = well fitted inhibition curve with a large enough effect (not every such curve was filed as active); inconclusive = small, poorly fitted or top-dose-only effect, or another doubt; inactive = no such curve, though single readings can be large or run the other way. Unless noted, % is set by controls: 0 for no effect and ±100 for the full control effect.

SMILES | JMJD2E inh | GoLoco inh red | Sfp PPTase inh | ALDH1A1 block | Coupling enz | NPSR antagonist
Cc1cc(C(=O)N2CCCc3ccccc32)ccc1[N+](=O)[O-] | · | · | 6% | · | -4 | ·
C=CCN=C1NN=C(c2cc(C)n(CC=C)c2C)CS1 | -21% | 8% | -41% | ? | 1 | -8%
O=C(CC(c1ccccc1)c1ccco1)N1CCOCC1 (stereo unspecified) | 7% | 6% | 6% | 40µM* | -2 | -13%[46.1 µM]
O=C(c1cccs1)c1no[n+]([O-])c1C(=O)c1cccs1 | ? | -11% | 32µM* | 0.28µM* | -67* | ?
COc1ccc(CC(=O)N2CC(=O)N(CCc3ccccc3)C(=O)C2)cc1 | -10% | 5% | 0% | 10µM* | -4 | -4%[46.1 µM]
COc1ccc2cc(C#N)c(SCC(=O)N3CCCC3)nc2c1 | ? | 6% | -7% | ? | 6 | -22%[46.1 µM]
c1ccc(-c2nnc(-c3ccccn3)nc2NC2CCCCC2)cc1 | ? | 9% | 1% | 4% | 1 | 10µM*
CCN(CC)c1ccc(/C=N/N2CCN(Cc3ccccc3)CC2)cc1 | ? | 2% | -17% | 7.9µM* | -3 | -46%
CC(C)NC(=O)c1sc2nc3c(c(-c4cccs4)c2c1N)CN(C)CC3 | -30% | 5% | -6% | -11% | 1 | ?
CCn1cc(C(=O)NCC2CCCO2)c(=O)c2cc(S(=O)(=O)N3CCCCCC3)ccc21 (stereo unspecified) | 4% | 15% | 8% | 4.5µM* | 0 | 3.2µM*
Cc1cc(C)nc(-n2nc(C)cc2NC(=O)CNCc2ccccc2)n1 | 17% | 9% | 0% | 8.9µM* | -1 | -2%[46.1 µM]
O=C(N/N=C/c1ccccn1)c1ccccc1 | -4% | 4% | ? | -11% | 7 | 9%
C/C(=N\NS(=O)(=O)c1ccc(C)cc1)c1ccc(C)s1 | 3% | 6% | 6% | 18µM* | 0 | 0%[46.1 µM]
CC(=O)OCCNc1cc(SC(C)C)c2nonc2c1[N+](=O)[O-] | -9% | -7% | 3% | 3% | -5 | -9%
N#CC1=C(SCC(=O)c2ccc(Cl)cc2)NC2=C(C(=O)CCC2)C1c1ccco1 (stereo unspecified) | -4% | 36% | 45µM* | 28µM* | -1 | -19%[46.1 µM]
Cc1nnc(NC(=O)CCC(=O)NC2CCCCCCC2)s1 | · | · | 10% | · | 3 | ·
Cc1nnc(N/N=C\c2ccc(-c3ccccc3[N+](=O)[O-])o2)n1N | 2% | -1% | 18µM* | 20µM* | -65* | -7%
Cc1oc2c(Cl)c(Cl)c(O)c(CN(C)C)c2c1C(=O)c1ccc(Cl)cc1 | · | · | -28% | · | -18 | ·
O=C(N/N=C/c1cc(Br)c(Br)o1)c1ccc2c(c1)OCCO2 | ? | 58% | 4.5µM* | ? | 0 | 54%
CCOc1ccc(S(=O)(=O)NCc2ccc3c(c2)OCO3)cc1NC(C)=O | · | · | 18% | · | -9 | ·
O=S(=O)(c1ccccc1)N1CCC2(CCN(c3ccccc3)CC2)CC1 | · | 8% | -7% | ? | 0 | ·
COCCn1c(-c2ccco2)csc1=Nc1cccnc1 | -10% | -1% | 20µM* | ? | -9 | -11%[46.1 µM]
CC(Oc1ccccc1)C(=O)Nc1nc2c(s1)C(=O)CC(C)(C)C2 (stereo unspecified) | ? | 14% | 9% | 14µM* | 6 | -14%[46.1 µM]
CCOc1ccc(-n2c(SCC(=O)NCc3ccco3)nnc2-c2c[nH]c3ccccc23)cc1 | -5% | -4% | 15% | -2% | 0 | 13µM*
Cc1ccsc1/C=N/NC(=O)c1cccnc1 | -6% | 6% | 9% | · | 0 | -16%
SMILES | JMJD2E inh | GoLoco inh red | Sfp PPTase inh | ALDH1A1 block | Coupling enz | NPSR antagonist
Cc1[nH]c(-c2ccc(F)cc2)cc1C(=O)N1CCN(c2cccc(Cl)c2)CC1 | · | · | 10% | · | 0 | ·
c1ccc(C(c2ccccc2)N2CC[C@@]3(CCCNC3)C2)cc1 | · | 2% | -12% | ? | -1 | ·
COc1ccc(C(=O)CCNc2ccc(F)cc2)cc1 | 3% | 8% | 6% | · | 0 | 13%
CCOC(=O)C1C(=O)C(C(C)=O)C(=O)CC1CC(C)SCC (stereo unspecified) | -29% | -1% | -12% | 3% | -1 | ?
COc1ccc(Br)cc1C(=O)NC(=S)Nc1c(C)n(C)n(-c2ccccc2)c1=O | · | · | 10% | · | 5 | ·
Cn1c(=O)n(C)c2cc(/C=N/NC(N)=S)ccc21 | ? | 2% | 32µM* | 1% | -1 | -1%
CC(=O)c1cc(NC(=O)c2ccc(Cl)cc2)c(=O)oc1/C=C/N(C)C | ? | 8% | 56µM* | ? | 0 | -13%[46.1 µM]
Cc1ccc(-c2cc(C(=O)O)c3ccccc3n2)s1 | · | · | 10% | · | -1 | ·
CCS(=O)(=O)N1Cc2ccccc2CC1C(=O)Nc1nnc(SCc2ccc(F)cc2)s1 (stereo unspecified) | 6% | -5% | ? | 8% | -13 | 4%
Cc1ccc(Cl)cc1NC(=O)C[n+]1ccc(Cc2ccc([N+](=O)[O-])cc2)cc1 | -8% | 5% | 45µM* | ? | -44* | -44%
O=C(O)CC(c1cccc2ccccc12)n1cccc1 (stereo unspecified) | -5% | 9% | -9% | -7% | · | 0%[46.1 µM]
CCN(CC)CCCCCOc1ccccc1OC | -1% | 8% | 10% | 0.028µM* | 0 | -12%[46.1 µM]
CC1=C(C#N)C(c2cn(-c3ccccc3)nc2-c2cccs2)C(C#N)=C(C)N1 | ? | -9% | -4% | -14% | -4 | -24%[46.1 µM]
CNc1ccccc1 | · | 0% | · | -20% | · | ·
Cc1onc(-c2ccccc2Cl)c1C(=O)N(C)Cc1ccccc1 | · | · | 10% | · | 3 | ·
NC(=O)c1c(NC(NC(=O)c2ccco2)C(=O)c2ccc(Cl)cc2)sc2c1CCCC2 (stereo unspecified) | ? | 11% | 56µM* | 18µM* | -2 | -30%[46.1 µM]
Cc1ccc(CNC(=O)c2ccc(Br)o2)cc1 | 6% | -8% | -26% | 16µM* | -1 | -6%[46.1 µM]
CCOC(=O)N1CCN(C(=O)c2ccc(CS(=O)(=O)c3ccccc3OC)o2)CC1 | 1% | 7% | 79µM* | -6% | -1 | -3%[46.1 µM]
